# Results as given in PubChem BioAssay (Tox21).
# Where “and” joins values, the source holds several entries; their conditions need not be identical. Equal values may be shown once. Inconclusive results are not listed. Calls of active or inactive are those of the source. Calls come from the whole dose curve; as a rule, active = well fitted inhibition curve with a large enough effect in the repeat runs; inconclusive = weak or mixed curves; inactive = no such curve, though single readings can be large or run the other way.
# Assay: qHTS assay to identify small molecule antagonists of the estrogen related receptor (ERR) signaling pathway from Tox21 library (AID 1224848); note: nearly all actives have a fitted effect of over 50% in size
# Conditions: ERR reporter cell line, luciferase antagonist mode, 18 h; series mostly up to 92.4 µM; activity, negative = inhibition: at the top concentration
# Excerpt: U.S. Tox21 Program National Center for Advancing Translational Sciences [NCATS] NIH Chemical Genomics Center [NCGC] U.S. Environmental Protection Agency [EPA] National Institutes of Environmental Health Sciences [NIEHS] National Toxicology Program [NTP] U.S. Food and Drug Administration [FDA] Tox21 Assay Overview: Estrogen related receptors (ERRs), the first orphan nuclear receptors discovered, play an important role in the control of cellular energy metabolism. ERRs are required for high-energy production in response to the environmental challenges. ERR-alpha was also identified as an adverse marker for breast cancer progression; ERR-alpha-positive tumors have a poor prognosis. To screen and to identify environmental compounds that perturb the ERR signaling pathways could provide valuable information for potential therapeutic or preventive measures in the treatment of metabolic disease. For identifying ERR antagonists, ERR cell line (provided by NTP) has been used to screen Tox21 10K library.
# Tox21 Assay Protocol Summary: The ERR cells were dispensed at 2,000 cells/5 ul/well in 1536-well white plates using a Multidrop dispenser. After the assay plates were incubated at a 37 C/5% CO2 incubator for 6 hours, 23 nL of compounds dissolved in DMSO, positive and negative controls or DMSO only was transferred to the assay plate by a pin tool. The plates were incubated at 37 C for 18 hours. 4 ul/well of One-Glo reagent was added into the assay plates using a Flying Reagent Dispenser. After 30-minute incubation at room temperature, the luminescence intensity in the plates was measured using a ViewLux plate reader.
# % is set by controls: 0 for no effect and ±100 for the full control effect; potency is the fitted concentration of half-maximal effect.
Compound,"activity, negative = inhibition",Potency
CC(C)=CC1C(C(=O)OC(C#N)c2cccc(Oc3ccccc3)c2)C1(C)C (stereo not given),-10.2% (inactive),–
Oc1cc(Cl)c(Cl)c(Cl)c1Cl,–,26.7 µM (active)
C[C@]12Cc3cn[nH]c3C[C@@H]1CC[C@@H]1[C@@H]2CC[C@@]2(C)[C@H]1CC[C@]2(C)O,–,26.6 µM (active)
COP(=O)(OC)O/C(=C\Cl)c1cc(Cl)c(Cl)cc1Cl,–,21.7 µM (active)
ClSC(Cl)(Cl)Cl,1.94% (inactive),–
CC(Cc1ccc2c(c1)OCO2)NO (stereo not given),-4.17% (inactive),–
CCC[CH2][Sn]([CH2]CCC)([CH2]CCC)[O][Sn]([CH2]CCC)([CH2]CCC)[CH2]CCC,–,0.377 µM (active)
C=C(C)C(=O)[O][Sn]([CH2]CCC)([CH2]CCC)[CH2]CCC,–,0.486 µM (active)
CCOC(=O)CCN(SN(C)C(=O)Oc1cccc2c1OC(C)(C)C2)C(C)C,–,61.1 µM (active)
CC(Cc1ccc(OCC(=O)O)cc1)NCC(O)c1csc(C(F)(F)F)n1 (stereo not given),21.9% (inactive),–
CC(C)N(C(=O)CCl)c1ccccc1,–,15.4 µM (active) and 13.7 µM (active)
CCCCCCC[CH2][Sn]([Cl])([Cl])[CH2]CCCCCCC,–,61.1 µM (active)
O=C(Nc1ccc(F)cc1F)c1cccnc1Oc1cccc(C(F)(F)F)c1,8.71% (inactive),–
C[C@]12C/C(=C/O)C(=O)C[C@@H]1CC[C@@H]1[C@@H]2CC[C@@]2(C)[C@H]1CC[C@]2(C)O,–,34.7 µM (active) and 33.5 µM (active)
c1ccc(N=NNc2ccccc2)cc1,–,inactive
CCC1COC(Cn2cncn2)(c2ccc(Cl)cc2Cl)O1 (stereo not given),–,61.1 µM (active)
CNC(=O)Oc1cc(C)cc(C(C)C)c1,13.7% (inactive),–
N#Cc1c[nH]cc1-c1cccc2c1OC(F)(F)O2,–,27.3 µM (active)
CCCCN(CCCC)C(=S)S,-9.98% (inactive),–
CN1CCc2cc(Cl)c(O)cc2[C@H]2c3ccccc3CC[C@@H]21,1.83% [at 42.5 µM] (inactive),–

Compound,"activity, negative = inhibition",Potency
CCN(CC)Cc1nccn1-c1ccc([N+](=O)[O-])cc1C(=O)c1ccccc1Cl,-19.3% [at 42.5 µM] (inactive),–
Cc1c([N+](=O)[O-])c(C)c([N+](=O)[O-])c(C(C)(C)C)c1[N+](=O)[O-],-6.16% (inactive),–
Cc1nn(-c2cc(NS(C)(=O)=O)c(Cl)cc2Cl)c(=O)n1C(F)F,-13.9% (inactive),–
Oc1ccc2[nH]cc(CCCCN3CC=C(c4ccccc4)CC3)c2c1,–,29.8 µM (active)
C#CC1(O)CCCCC1,1.71% (inactive),–
Oc1ccc([C@H]2CNCc3c2ccc(O)c3O)cc1O,-9.31% [at 42.5 µM] (inactive),–
Fc1ccc(C(OCCN2CCN(CCCc3ccccc3)CC2)c2ccc(F)cc2)cc1,–,6.68 µM (active)
O=[N+]([O-])C(Br)Br,7.81% (inactive),–
CCC[CH2][Sn]([CH2]CCC)([CH2]CCC)[CH2]CCC,–,13.7 µM (active)
C#CCC1=C(C)C(OC(=O)C2C(C=C(C)C)C2(C)C)CC1=O (stereo not given),–,48.2 µM (active)
Nc1cc(Cl)ccc1Cl,-0.251% (inactive),–
Brc1ccc(Oc2ccc(Br)cc2Br)c(Br)c1,18.7% (inactive),–
CC(=O)[O][Sn]([c]1ccccc1)([c]1ccccc1)[c]1ccccc1,–,0.077 µM (active)
CCOP(=S)(NC(C)C)Oc1ccccc1C(=O)OC(C)C (stereo not given),–,30.6 µM (active)
O=C1C2(Cl)C3(Cl)C4(Cl)C(Cl)(Cl)C5(Cl)C3(Cl)C1(Cl)C5(Cl)C24Cl (stereo not given),–,26.9 µM (active) and 58.5 µM (active)
Cc1ccccc1OP(=O)(Oc1ccccc1C)Oc1ccccc1C,-8.73% (inactive),–
CCc1cccc(C)c1N(C(=O)CCl)[C@@H](C)COC,–,61.1 µM (active)
CCN(CC)CCN1C(=O)CN=C(c2ccccc2F)c2cc(Cl)ccc21,-16.3% [at 42.5 µM] (inactive),–
COC(=O)N(OC)c1ccccc1COc1ccn(-c2ccc(Cl)cc2)n1,–,0.137 µM (active)
COC(=O)C(C)N(C(=O)c1ccco1)c1c(C)cccc1C (stereo not given),-24.3% (inactive),–
